A selection: hits, their analogues and other compounds. The true share with any hit is near 7.1%.
SW480 rerep: inducers of DNA re-replication in SW480 colon cancer cells; Potency, µM (titrated, usually from 46.1 µM), usual class: activators; SW480 DNA re-replication, Hoechst DNA content imaging, 48 h; 1.8% of 340,000 active; AID 624297; further: nearly all actives have a fitted effect of over 55% in size
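First, 250 cells per well were seeded. Next, compound or vehicle (23 nL) was pinned in, plates sat 48 hr at 37 C. Finally Hoechst was added for 40 min before fluorescence scanning.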
ELG1 genotox: inducers of genotoxicity in HEK293T ELG1-luciferase cells | 1.3% of 330,000 active | HEK293T ELG1-luciferase reporter, luminescence, 16 h | Potency, µM (series often up to 46 µM), actives largely listed as activators; further: nearly all actives have a fitted effect of over 60% in size
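After overnight (16 hr) compound treatment at 37 °C, ELG1-luciferase HEK293T cells were lysed with ONE-Glo; luminescence quantified 30 min later at room temperature.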
ELG1 repair inh: blocks ELG1-dependent DNA repair in HEK293T cells. 2.3% of 330,000 active. Potency, µM (series often up to 46.1 µM), actives largely listed as inhibitors. HEK293T ELG1-luciferase reporter, luminescence, 16 h; DNA damage induced by 5-fluorouridine; further: nearly all actives have a fitted effect of over 55% in size
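In this reporter screen, reduction of luminescence relative to DMSO vehicle indicated activity. Compounds and 5-fluorouridine were added together to 2,000 cells per well, incubated for 16 hr at 37 °C, then developed with ONE-Glo.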
AT treatment: potential ataxia-telangiectasia treatment; F2112 A-T fibroblasts, KAP-1 phosphorylation AlphaLISA; neocarzinostatin DNA damage 30 min before lysis; Potency, µM (titrated, usually from 57.5 µM), actives largely listed as activators; 0.19% of 320,000 active; AID 485349; further: nearly all actives have a fitted effect of over 45% in size
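hTERT-immortalized A-T patient fibroblasts (F2112), 500 cells/well in OPTI-MEM, 1% FBS, got compounds for 60 min, then NCS for 30 min at 37C. Lysates were then assayed for phospho-KAP-1 by AlphaLISA (anti-pKAP1 donor, anti-KAP1 acceptor beads), 6 hr at 25C.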
MCF10A rerep: DNA re-replication induction in MCF 10a cells; 2.9% of 350,000 active; Potency, µM (titrated, usually from 46.1 µM), most hits filed as activators; AID 624296; MCF 10A DNA re-replication, Hoechst nuclear intensity, 48 h; further: nearly all actives have a fitted effect of over 50% in size
p53 reactivator: restores transcriptional activity of mutant p53; Potency, µM (top dose mostly 92.2 µM), hits mostly activators; 0.063% of 320,000 active; H1299 p53-A138V BP100-luciferase reporter, luminescence, 24 h; further: nearly all actives have a fitted effect of over 45% in size
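p53-null H1299 cells stably carrying temperature-sensitive p53-A138V and a BP100-luciferase reporter were pinned with compounds (4-point, 1:5 series) and held 24 hrs at 37 deg C. Luminescence was read 10 min after detection reagent.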
Numbers stand for hits; . = inactive; ? = inconclusive; / = not tested or not shown; [ ] = another dose, or the depositor's remark. The call rests on the fitted dose curve; in most records, active means well fitted curve in the direction sought with a large enough effect; inconclusive means small, poorly fitted or top-dose-only effect, or another doubt; inactive means no such curve, though single readings can be large; an effect the other way counts as inactive or inconclusive.

SMILES	SW480 rerep	ELG1 genotox	ELG1 repair inh	AT treatment	MCF10A rerep	p53 reactivator
CC1(C)C=Cc2cc(-c3coc4cc(O)cc(O)c4c3=O)cc(O)c2O1	.	/	/	/	15µM	/
Cc1cc(NC(=O)CS(=O)(=O)c2cn(Cc3cccc(F)c3)c3ccccc23)no1	.	.	21µM	.	.	.
O=C1CCCC/C1=N\Nc1ccc(OCc2ccccc2)cc1	.	.	?	.	.	?
COc1ccc(Cn2c(O)c(C=Nc3ccc(O)cc3)c3ccccc3c2=O)cc1	?	.	23µM	.	6.5µM	.
O=C(CCSCc1ccccc1F)N1CCN(c2ccccn2)CC1	.	18µM	?	.	.	.
CC(C)[C@H](NS(=O)(=O)c1ccc2c(c1)OCCO2)C(=O)OCC(=O)Nc1ccccc1Cl	.	.	.	.	.	.
COc1ccc(N(C)S(=O)(=O)c2cccc3cccnc23)c(OC)c1	21µM	.	?	.	8.2µM	.
COc1ccc(C2CC(c3cccc(Cl)c3)=NN2c2ccc(S(N)(=O)=O)cc2)cc1 (configuration not stated)	2.1µM	.	.	.	1.3µM	.
Cc1oc(-c2ccc(-c3ccccc3)cc2)nc1CN(C)C1CCOC1 (configuration not stated)	16µM	?	?	.	?	.
CCN(CC)c1ccc(/C=C/C(=O)C2C(=O)C=C(C)OC2=O)cc1 (configuration not stated)	?	?	?	.	18µM	?
CSC(=Nc1ccccc1)N=C(SCc1ccccc1)N(C)C	7.3µM	/	/	/	?	/
CC(CC(=O)Nc1ccc(C(N)=O)cc1)c1ccccc1 (configuration not stated)	.	.	.	.	.	.
CCOC(=O)C1=C(CSc2nc(-c3ccccc3)ccc2C#N)OC(N)=C(C#N)C1c1ccccc1 (configuration not stated)	15µM	?	?	/	?	.
OC(CN1CCC(Cc2ccccc2)CC1)c1ccccc1 (configuration not stated)	.	.	.	.	.	.
O=C1N[C@@H](c2ccccc2)COC(=O)[C@@H](Cc2ccc(F)cc2)C/C=C\C[C@@H]1CC(=O)N(CCO)Cc1ccccc1	?	.	20.6µM	.	.	.
CNC(=S)N(CCc1ccc(S(N)(=O)=O)cc1)C1CC(=O)N(c2ccccc2F)C1=O (configuration not stated)	5.8µM	.	.	.	.[9.22 µM]	.
COc1cc(C(=O)N/N=C/c2ccsc2C)cc(OC)c1OC	0.65µM	.	.	.	?	.
COc1ccc(NC(=O)c2ccc3c(c2)OCO3)cc1S(=O)(=O)N1CCOCC1	.	.	?	.	.	.
COc1ccc(-c2cc(C(=O)OCC(=O)N3CCCC3)c3ccccc3n2)cc1	.	.	?	.	.	.
O=C(c1cc2ccccc2o1)N1CCCC1	.	.	?	.	.	.
NS(=O)(=O)c1ccc(CCNC(=O)COC(=O)CC(c2ccccc2)c2ccccc2)cc1	.	.	21µM	.	.	?
COc1cc(OC)c(OC)cc1/C=N/Nc1nc2ccccc2[nH]1	.	.	?	.	?	.
Cc1ccc(C(=O)/C=C/c2c[nH]c3ccccc23)cc1	.	?	?	.	.	.
N=C1C(c2ccccc2)=C(O)CN1c1ccc2c(c1)OCO2	.	.	.	.	16.4µM	.
CN1CCCC1CCNc1ccc2sc3ccccc3c(=O)c2c1 (configuration not stated)	?	/	/	/	.	/
CCc1nc(N2CCC(C)CC2)c2oc3ccccc3c2n1	?	.	.	.	18µM	?

Assay outcomes (PubChem BioAssay)
